These results are taken from PubChem BioAssay (NCI).

Structures are written as SMILES. This is part of a sample that, as a whole, favours compounds with a hit. Of some 83,000 tested, about 20% had one in any assay.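 Percent growth is the endpoint: 0 to 100 indicates growth inhibition (40 means 60% inhibition), 0 means no net growth, and negative values indicate cell death.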 Calls of active or inactive are those of the source. The calls were made as follows: active = growth percent below 10; inactive = the rest.

In this experiment the test system is HL-60(TB) leukemia. The experiment is described as follows: NCI-60 one-dose screen, 48 h (100 = growth as untreated, 0 = no growth, -100 = all killed). To be noted: 10 µM unless noted.
With `CCOc1ccc(Nc2nc(-c3ccc4c(c3)NC(=O)CO4)cs2)cc1`, the growth is 66.9% (inactive). As for `Cc1oc(-c2ccccc2Cl)cc1C(=O)Nc1ccc(S(N)(=O)=O)cc1`, the figure is 102% (inactive); as for `COc1ccc(-n2c(C(O)c3ccccc3)nn(CN3CCOCC3)c2=S)cc1` (configuration not stated), 126% (inactive); as for `COc1cc(-c2n[nH]nc2-c2ccccn2)cc(OC)c1OC`, 83.3% (inactive).

`Cn1c2c(cc(S(=O)(=O)c3ccccc3)c1=O)CCc1c-2cnn1-c1ccc(Cl)cc1`: the growth is 73.1% (inactive). With `O=C(CCN1CCCC1)c1ccc([N+](=O)[O-])cc1`, the growth is -21.1% (active).

For `CC(C)(C)n1cc(-c2ccnc(NCCCNS(=O)(=O)c3ccc(F)cc3)c2)c(-c2cccc(O)c2)n1`, the growth was 39.9% (inactive). Consider `CCN(CC)CCNC(Cc1ccccc1)c1ccc(OCc2ccccc2)cc1` (configuration not stated), for which the growth is 46.8% (inactive).

`COC(=O)N/N=C/c1c[n+]([O-])c2ccccc2[n+]1[O-]`: the growth was 97.2% (inactive). As for `Cn1c2c(c3ccc(Cl)c(Cl)c31)C(C#N)C1(CCNCC1)NC2=O` (configuration not stated), the growth is 4.92% (active). As for `O=c1n(CC2CO2)c(=O)n(CC2CO2)n1CC1CO1` (configuration not stated), the figure is 7.91% (active); as for `O=C(/C=C/c1cccc(Oc2ccccc2)c1)c1ccc(Nc2nc(Nc3ccc(F)cc3)nc(Nc3ccc(Cl)cc3)n2)cc1`, -38.2% (active). With `O=C(/C=C/c1ccc(Cl)cc1)c1ccc(NC(=O)N2CCN(c3cc4c(cc3F)c(=O)c(C(=O)O)cn4C3CC3)CC2)cc1`, the growth was 94.2% (inactive). With `O=Cc1ccc(O)c(O)c1`, the growth was 88% (inactive).

On to `N#CC1=C(N)Oc2c(sc3c(Br)cccc23)C1c1ccccn1` (configuration not stated), for which the growth was 7.5% (active). The result for `O=C(CN(C(=O)Cn1c(=O)n2nnnc2c2ccccc21)c1ccccc1C(F)(F)F)Nc1ccc(C(F)(F)F)cc1` reads 101% (inactive). As for `CCN(CC)CCn1c2ccc(O)cc2c2sc3cc(O)ccc3c(=O)c21`, the growth was 38% (inactive). Take `COc1ccc(C(=O)c2cc3c(OC)c(OC)c(OC)cc3[nH]2)cc1`: the growth was 36.1% (inactive). As to `C=CC(=O)Nc1cccc(-c2nc(SC)nc(NCCN3CCOCC3)c2C#N)c1`, the growth was 94.9% (inactive). Regarding `CCOc1cccc(-c2nc(N)nc(Nc3ccccc3SSc3ccccc3Nc3nc(N)nc(-c4cccc(OCC)c4)n3)n2)c1`, the growth is 8.5% (active). As for `COc1ccc(-c2nc3c(c(=O)n2C(C)=O)C(c2ccc(Cl)cc2)c2sc4c(Cl)cccc4c2O3)cc1` (configuration not stated), the figure is -14% (active); as for `CCOC(=O)CN(c1sc(C)c(C)c1C(=O)OCC)S(=O)(=O)c1ccc(C)cc1`, 94.2% (inactive); as for `N#Cc1nc2c(S(=O)(=O)c3ccc(Cl)cc3)c(N)n(Nc3cccc(Cl)c3)c2nc1C#N`, 40.1% (inactive).

In the case of `COc1ccccc1[C@H]1c2[nH]c3ccccc3c2C[C@H]2C(=O)N(CCCCCCC(=O)NO)CC(=O)N12`, the growth was 1.91% (active).

For `COC(=O)c1cc(-c2cc(OC)c(OC)c(OC)c2)[nH]c1N/N=C/c1c(Cl)cccc1Cl`, the growth is 134% (inactive). With `COc1ccc2c(c1)nc(N)c1c3cc(OC)c(OC)cc3cn21`, the growth is 23.1% (inactive).

Take `CN(C)c1ccc(N=C2C=CC(=O)C=C2)cc1`: the growth is 111% (inactive).

For the molecule `CCC(C)Oc1cc(/C=N/NC(=O)c2cnn3c2NC(c2ccccc2)C3)ccc1OC` (configuration not stated), the growth was 32.2% (inactive). The result for `C#Cc1cccc(NC(=O)c2ccc(NC(=O)C=C)cc2)c1` reads 80.6% [8.25 µM] (inactive); that for `COc1cc(/C=C/C(=O)c2cccc(-n3cc(-c4ccccc4)[nH]c3=O)c2)cc(OC)c1OC`, -5.55% (active). The result for `C#CC(F)(F)[C@]1(O)CC[C@H]2[C@@H]3CCC4=CC(=O)CCC4=C3[C@@H](c3ccc(C4CC4)cc3)C[C@@]21C` reads -61.1% (active); that for `COc1ccc(-c2nn(-c3cccc(NC(=O)c4ccc5c(c4)OCCO5)c3)cc2-c2ccncc2)cc1Cl`, -2.93% (active); that for `Nc1nc(N)c2c(n1)NC(c1ccc3c(c1)OCO3)CC(c1cccc(Nc3ccncc3)c1)=N2` (configuration not stated), 57% (inactive).

In the case of `NC1=CC(=O)c2ccccc2C1=O`, the growth is 81.6% (inactive). As to `COC(=O)c1ccc2oc(NC(=O)c3ccc(N4CCOCC4)c([N+](=O)[O-])c3)nc2c1`, the growth is 96.7% (inactive). For the molecule `O=C(CN1CCN(c2ccc(Cl)cc2)CC1)N1CCN(c2nnc(-c3ccccc3)c(-c3ccccc3)n2)CC1`, the growth was -50.1% (active).

On to `COc1ccc(-c2cn(-c3cccc(C(=O)/C=C/c4cc(OC)c(OC)c(OC)c4)c3)c(=O)[nH]2)cc1`, for which the growth was 5.72% (active).
